Molecules are shown by their SMILES. Several values for one entry are separate records, joined by “and”; a condition that tells them apart may be missing. Equal values may be shown once.

What all share (type): functional
For test [1], the target named is Solute carrier family 2, facilitated glucose transporter member 1 (Homo sapiens) (UniProt P11166). The test can be described thus: ST_JUDE_LEISH: Cytotoxicity at 2uM final concentration against transgenic Leishmania Mexicana promastigotes LmGLUT1 that are glucose transport deficient and complemented with the human glucose transporter GLUT1. Activity is measured by DNA content using SYBR green in vitro.
Chain of Solute carrier family 2, facilitated glucose transporter member 1 (Homo sapiens) (P11166 whole entry): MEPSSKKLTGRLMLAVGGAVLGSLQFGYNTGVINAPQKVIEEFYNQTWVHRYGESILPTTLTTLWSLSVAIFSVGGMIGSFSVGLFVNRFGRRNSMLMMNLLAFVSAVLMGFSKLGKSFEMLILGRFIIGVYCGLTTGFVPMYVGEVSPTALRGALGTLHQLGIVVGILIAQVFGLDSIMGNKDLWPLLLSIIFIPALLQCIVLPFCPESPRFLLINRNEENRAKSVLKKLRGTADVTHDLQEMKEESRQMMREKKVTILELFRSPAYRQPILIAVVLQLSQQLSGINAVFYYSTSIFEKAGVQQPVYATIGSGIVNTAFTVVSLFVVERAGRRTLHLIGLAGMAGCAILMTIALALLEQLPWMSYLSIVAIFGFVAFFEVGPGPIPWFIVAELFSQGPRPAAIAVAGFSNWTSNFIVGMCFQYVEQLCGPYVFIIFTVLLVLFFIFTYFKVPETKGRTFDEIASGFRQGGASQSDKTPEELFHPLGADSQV

In test [2] the target is Hexose transporter 1 (Plasmodium falciparum) (UniProt O97467). Kind of test: ST_JUDE_LEISH: Cytotoxicity at 2uM final concentration against transgenic Leishmania Mexicana promastigotes LmPfHT that are glucose transport deficient and complemented with the Plasmodium falciparum hexose transporter. Activity is measured by DNA content using SYBR green in vitro.
Test [3] addresses Glucose transporter (Leishmania mexicana) (UniProt O61059). Kind of test: ST_JUDE_LEISH: Cytotoxicity at 2uM final concentration against transgenic Leishmania Mexicana promastigotes LmGT2 that are glucose transport deficient and complemented with the L. Mexicana glucose transporter 2. Activity is measured by DNA content using SYBR green in vitro.

For the molecule `CCCNCc1ccc(-c2ccc(CN(Cc3cccs3)C(=O)C3CCN(C)CC3)cc2)nc1`, the values for the inhibition in test [1], in test [2] and in test [3] were 2.14%, 0.83% and -0.89%, respectively.

`CC(C)Cn1cc(C2CCN(CCN3CCC(CNC(=O)c4ccc(NC(=O)c5ccc(Cl)cc5)cc4)CC3)CC2)c2ccccc21`: the results for the inhibition in test [1], in test [2] and in test [3] were 7.85%, 7.36% and 4.99%, respectively.

Take `CC(C)CNCc1cccc(-c2ccc(CN(CCCN3CCN(C)CC3)C(=O)/C=C/c3ccccc3)cc2)c1`: the inhibition in test [1] came to 2.92%; in test [2] it was 3.29%; in test [3], 3.9%.

`Cc1cc(Nc2ccc(C)c(Cl)c2)n2ncnc2n1`: the values for the inhibition in test [1], in test [2] and in test [3] were -2.06%, -1.7% and -4.9%, respectively.

Turning to `COc1cc(Cc2cnc(N)nc2N)cc(OCCCCCC(N)=O)c1OC`, the inhibition in test [1] was -0.36%; in test [2] it was -2.79%; in test [3] it was 1.17%.

Consider `CC(C)NCc1ccc(-c2cccc(CN3CCC(c4ccccc4)CC3)c2)c(C(=O)NCC2CCCCC2)c1`, for which the inhibition in test [1] was determined as 7.97%; in test [2], 8.3%; in test [3], 8.2%.

Turning to `CC(C)C1=C[C@H]2C[C@]3(C4OCCO4)[C@@H]4CC[C@@H](C)[C@H]4C[C@@]2(COCc2cccc(C#N)c2)[C@]13C(=O)OC(c1ccccc1)c1ccccc1`, the inhibition in test [1] was 4.12%; in test [2], 3.24%; in test [3] it was 2.75%.

`Cc1oc(-c2ccccc2)nc1CCOc1ccc(C[C@H](Nc2ccccc2C(=O)c2ccccc2)C(=O)NCc2ccccn2)cc1`: the inhibition in test [1] worked out at 4.4%; in test [2], 4.88%; in test [3] it was 4.35%.

With `c1ccc(Oc2ccc(Nc3ccnc4cc(-c5ccc(CN6CCOCC6)o5)ccc34)cc2)nc1`, the figures for the inhibition in test [1], in test [2] and in test [3] were -1.57%, -1.03% and -0.13%, respectively.

With `CCCCCCc1cc(Oc2c(I)cc(C[C@H](N)C(=O)O)cc2I)ccc1O`, the inhibition in test [1] is 0.33%; in test [2], 1.79%; in test [3] it was -0.38%.

Turning to `Cc1nc2c(c(O)c1Cl)-c1ccc(Oc3cccc(C(F)(F)F)c3)cc1C2=O`, the inhibition in test [1] was 2.13% and 1.44%; in test [2], 2.5% and 1.39%; in test [3], 1.75% and 2.09%.

With `Cc1onc(-c2c(Cl)cccc2Cl)c1C(=O)N1CCc2cc3nccc(N4CCN5CCC[C@H]5C4)c3cc21`, the inhibition is 3.46% in test [1], 4.46% in test [2] and 5.26% in test [3].

Take `O=C(C=Cc1ccc(Cl)c(Cl)c1)NCCCCCN1CCC(CCCNS(=O)(=O)c2ccc(Br)cc2)CC1`: the inhibition was 3.69% in test [1], -0.68% in test [2] and 4.73% in test [3].

As to `Cc1cc(-c2cccc(CNC3CCCC3)c2)ccc1S(=O)(=O)NCCN1CCCC1`, the inhibition came to 5% in test [1], 3.43% in test [2] and 6.24% in test [3].

For the molecule `Cc1ccc(NC(=O)Nc2ccc(Cl)c(C(F)(F)F)c2)cc1-c1ccc(C(=O)Nc2ccncc2)cc1`, the inhibition worked out at 3.55% in test [1], 2.27% in test [2] and 3.98% in test [3].

For `O=C(Nc1ccc(OC2CCN(Cc3ccc(F)cc3)CC2)c(Cl)c1)c1ccoc1`, the inhibition in test [1] was found to be 2.65%; in test [2], 2.09%; in test [3], 3.99%.

In the case of `CCOC(=O)c1nc2ccc(SC3CCCCC3)cn2c1Br`, the inhibition in test [1] is 1.75%; in test [2], 0.06%; in test [3], 5.65%.

For the molecule `Cc1cc(NCCC(=O)NCCOc2ccccc2)nc(NCCc2ccccc2)n1`, the inhibition in test [1] was found to be 7.78%; in test [2] it was 5.18%; in test [3], 0.66%.

As for `CCCOc1cc(NC(=O)Nc2ccnc3ccccc23)cc(OCCC)c1`, the inhibition in test [1] is -2.56%; in test [2], 3%; in test [3], 3.42%.

For `Cc1cc(=NN=Cc2ccccc2)c2cc(C(F)(F)F)ccc2[nH]1`, the inhibition was 8.02% in test [1], 8.87% in test [2] and 6.17% in test [3].

Turning to `CC[C@H](C)CNC(=O)c1cncc(-c2ccc(CNC3CCCC3)cc2)c1`, the results for the inhibition in test [1], in test [2] and in test [3] were 2.12%, 1.43% and 1.7%, respectively.

Take `CC(C)c1ccc(NC(S)=NN=Cc2ccccn2)cc1`: the inhibition in test [1] worked out at 63.9%; in test [2], 88.5%; in test [3], 86.1%.

`N#Cc1ccc(N2CCN(Cc3ccc(-c4ccc(-c5nc6cc(C(F)(F)F)ccc6[nH]5)s4)cc3)CC2)nc1`: the inhibition in test [1] came out at 2.33%; in test [2], 1.76%; in test [3], 0.96%.

In the case of `CN(C)CCN(C)Cc1ccc(-c2ccc(NC(=O)c3cccc(C#N)c3)cc2)cc1`, the inhibition turned out to be 3.64% in test [1], 2.58% in test [2] and 0.19% in test [3].

Take `COc1ccc2c(=O)c(I)c(C)[nH]c2c1`: the values for the inhibition in test [1], in test [2] and in test [3] were -1.2%, -1.12% and -3.12%, respectively.

With `O=C(/C=C/c1ccc(Cl)c(Cl)c1)NCCCCN1CCCN(C(=O)Nc2ccc(C(F)(F)F)cc2)CC1`, the inhibition in test [1] was determined as 3.18%; in test [2], 4.68%; in test [3], 1.09%.

Consider `Cc1ccc(CNC(=O)[C@H](CC(C)C)Nc2cc(C)nc(NCC3CCCCC3)n2)cc1`, for which the inhibition worked out at 11.2% in test [1], 9.15% in test [2] and 9.26% in test [3].

For the molecule `O=c1cc(NCCCNCc2cc(C(F)(F)F)ccc2Cl)[nH]c2ccccc12`, the inhibition in test [1] is -0.91%; in test [2] it was 0.29%; in test [3] it was -1.57%.

Consider `Clc1ccc(-c2nc(-c3ccncc3)c[nH]2)cc1Cl`, for which the inhibition in test [1] was 0.68%; in test [2], 0.78%; in test [3], -0.87%.

For the molecule `FC(F)(F)c1cc(Nc2ncnc3ccc(Br)cc23)ccc1OCc1ccccc1`, the inhibition in test [1] is 6.39%; in test [2], 3.97%; in test [3], 3.84%.

`COc1ccc(C2CCN(CCN3CCC(NC(=O)c4cccc(-c5ccncc5)c4)CC3)CC2)c(OC)c1`: the results for the inhibition in test [1], in test [2] and in test [3] were 1.32%, 0.37% and 0.47%, respectively.

As for `CN1CCC(NCc2ccc(-c3ccc(Cl)cc3)cc2)CC1`, the values for the inhibition in test [1], in test [2] and in test [3] were 5.65%, 8.78% and 4.44%, respectively.

As to `O=C(Nc1ccc2ccccc2c1)N1CCC(NCc2cccc([N+](=O)[O-])c2)CC1`, the inhibition turned out to be 2.09% in test [1], 1.61% in test [2] and 0.78% in test [3].

`Nc1ncc(-c2ccccc2)cc1/C=C/c1cccnc1`: the figures for the inhibition in test [1], in test [2] and in test [3] were 0.64%, -2.47% and 0.23%, respectively.

`Fc1ccc2[nH]c(-c3cccc(-c4cccc(CNCCc5ccncc5)c4)c3)nc2c1`: the results for the inhibition in test [1], in test [2] and in test [3] were 11.1%, 10.6% and 12.9%, respectively.

Regarding `CC1CN(c2ncc(-c3ccc(CNC4Cc5ccccc5C4)cc3)cn2)CC(C)N1` (stereo not drawn), the inhibition stood at 2.69% in test [1], 2.64% in test [2] and 0.64% in test [3].

As usually defined, the inhibition is the change of the read-out against control, counted positive when it falls.
